Source: PubChem (several laboratories)
GPR7 antagonist = GPR7 receptor antagonists, primary screen, cell-based, fluorescence, single concentration | GPR7-expressing cells, fluorescence antagonist assay | Neuropeptides B/W receptor type 1 (Homo sapiens), P48145 | hit rate 1.1% among 290,000 | inhibition, % at 4.4 µM | AID 1861, 2009; in the data active means inhibition above about 16%, passing the limit was not always enough;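 further: cells stimulated with the agonist NPW; 0% = agonist with vehicle and 100% = vehicle without agonist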
Kir21 inh = inhibitors of mouse Kir2.1 inward-rectifier potassium channel | Inward rectifier potassium channel 2 (Mus musculus), P35561 | AID 1672, 2009 | hit rate 0.85% among 310,000 | B-score at 10 µM | HEK293-Kir2.1, FluxOR thallium flux fluorescence; active compounds read low;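 active means fluorescence ratio B-score at or below minus 3 SD of library scores, with starting-brightness B-score within 2 SD, cut at about -4.2 in these data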;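 further: channel flux triggered by added potassium and thallium sulfate stimulus; B-score of peak minus minimum fluorescence over baseline after thallium stimulus; more negative B-score means stronger Kir2.1 block with less thallium influx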
Target sequence (P35561 whole entry, looked up): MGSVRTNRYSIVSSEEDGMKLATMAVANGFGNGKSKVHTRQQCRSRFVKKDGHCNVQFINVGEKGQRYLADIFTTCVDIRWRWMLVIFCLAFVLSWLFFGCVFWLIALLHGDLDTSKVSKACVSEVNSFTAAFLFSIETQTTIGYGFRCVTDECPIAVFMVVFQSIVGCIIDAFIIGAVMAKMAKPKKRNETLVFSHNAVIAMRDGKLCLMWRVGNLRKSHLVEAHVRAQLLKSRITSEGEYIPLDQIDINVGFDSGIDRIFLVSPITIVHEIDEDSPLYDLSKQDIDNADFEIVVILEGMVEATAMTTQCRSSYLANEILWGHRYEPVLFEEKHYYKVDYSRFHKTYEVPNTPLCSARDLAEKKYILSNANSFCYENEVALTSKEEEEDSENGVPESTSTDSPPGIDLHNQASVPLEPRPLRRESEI
CHT PAM = CHT positive allosteric modulators, primary screen, cell-based, membrane potential dye, choline EC20; High affinity choline transporter 1 (Homo sapiens), Q9GZV3; CHT-expressing cells; active compounds read high; LV-AA mutant CHT in HEK293 cells; B-score at 10 µM; hit rate 0.49% among 310,000;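 active means initial fluorescence not abnormally high and integrated response B-score, plate-corrected, over 3 SD above library mean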
CHT block = inhibitors of human choline transporter CHT; High affinity choline transporter 1 (Homo sapiens), Q9GZV3; CHT-expressing cells, membrane potential dye, choline response; active compounds read low; B-score at 10 µM; hit rate 0.86% among 310,000;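 active means B-score over 3 SD under the library average, and starting fluorescence ratio not unusually high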;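 further: choline stimulus applied at its EC90 after an EC20 pre-addition; B-score computed on integrated fluorescence ratio after choline addition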
ANO1 block = TMEM16A chloride channel inhibitors, primary screen, cell-based, HTS; HEK293 TMEM16A/YFP iodide influx fluorescence, ionomycin; normalized B-score (activity score, 25-100; higher = stronger inhibition) at 10 µM; hit rate 1.2% among 310,000; AID 588511, 2011;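 active means ratio plate-corrected score three or more library SD toward inhibition, starting fluorescence score within five deviations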;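 further: score derived from kinetic fluorescence span divided by baseline fluorescence per well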
ANO1 activ = TMEM16A chloride channel activators or potentiators, primary screen, cell-based, HTS. Anoctamin-1 (Mus musculus), Q8BHY3. HEK293 TMEM16A/YFP-H148Q/I152L, iodide quench fluorescence; active compounds read low. B-score at 10 µM. hit rate 0.3% among 340,000. AID 623877, 2012;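 active means fluorescence-ratio B-score plate-corrected deviation score at least 3 library SD below zero, with starting fluorescence score within 5 deviations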;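 further: channel opened by trigger with iodide after compound preincubation; score built on the fluorescence ratio of max minus min over baseline; more negative score means more quench and so TMEM16A activation or potentiation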
GPR7 antag cf = GPR7 receptor antagonists, confirmation, cell-based, fluorescence, single concentration | hit rate 52% among 2,400 | shares compounds with GPR7 antagonist | GPR7-expressing cells, calcium fluorescence antagonist mode | AID 1952, 2009 | inhibition, % at 4.4 µM; in the data active means inhibition above about 24%;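 further: stimulated with the GPR7 agonist NPW; 0% = agonist plus vehicle and 100% = vehicle alone without agonist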
MCHR1 antagonist = MCHR1 antagonists in cells, counter-screen for GPR7 antagonist project, cell-based, fluorescence, human; shares compounds with GPR7 antagonist; inhibition, % at 4.4 µM; hit rate 62% among 2,400; MCHR1-expressing cells, fluorescence antagonist assay; in the data active means inhibition above about 22%;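 further: 0% = vehicle with agonist and 100% = vehicle without agonist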
* hit, by the source's call. Hits are enriched below; roughly 3.7% of the tested compounds scored in any of these assays.

What do the screens show for `O=C1C2C3C=CC(C3)C2C(=O)N1c1ccc(-c2nc3ccccc3o2)cc1` (stereo not given)?
GPR7 antagonist: 39.5*; Kir21 inh: -0.49; CHT PAM: inactive; CHT block: inactive; ANO1 block: inactive; ANO1 activ: inactive; GPR7 antag cf: 12.0; MCHR1 antagonist: 1.1

What do the screens show for `CN1CCN(c2nc(-c3ccc(Cl)cc3)nc3ccccc23)CC1`?
GPR7 antagonist: 53.0*; Kir21 inh: -1.91; ANO1 activ: inactive; GPR7 antag cf: 41.0*; MCHR1 antagonist: 35.8*

Results for CN1C(=O)C(=C2CCCCCC2)SC1=S ?
GPR7 antagonist: 30.5*; Kir21 inh: 0; CHT PAM: inactive; CHT block: inactive; ANO1 block: inactive; ANO1 activ: inactive; GPR7 antag cf: -6.5; MCHR1 antagonist: -3.1

Results for O=C(NCc1ccccc1)c1ccc(CN2CCC(Cc3ccccc3)CC2)cc1 ?
GPR7 antagonist: 25.7; Kir21 inh: 0.71; CHT PAM: inactive; CHT block: inactive; ANO1 block: inactive

What do the screens show for `Cc1nn(-c2ccccc2)c2c1CC(=O)Nc1ccccc1-2`?
ANO1 activ: inactive

Results for O=[N+]([O-])c1ccc(NCCNS(=O)(=O)c2ccccc2)cc1 ?
GPR7 antagonist: 25.0*; Kir21 inh: -1.09; CHT PAM: inactive; CHT block: inactive; ANO1 block: inactive; ANO1 activ: inactive; GPR7 antag cf: 27.5*; MCHR1 antagonist: 32.3*

How did O=C(CN(C(=O)CNC(=O)c1ccco1)c1ccc2c(c1)OCO2)NC1CCCCC1 do in these assays?
GPR7 antagonist: -4.5; Kir21 inh: 0; CHT PAM: inactive; CHT block: inactive; ANO1 block: inactive; ANO1 activ: inactive

Results for CCOC(=O)c1c(CC(C)C)csc1NC(=O)COC(=O)c1ccc(O)cc1 ?
ANO1 activ: inactive

Results for O=C(NC1CCOc2ccccc21)c1ccc(Cl)nc1 (stereo not given) ?
GPR7 antagonist: 8.3; Kir21 inh: 1.07; CHT PAM: inactive; CHT block: inactive; ANO1 block: inactive; ANO1 activ: inactive

How did N#C/C(=C\c1ccc(O)cc1)c1nc2ccccc2o1 do in these assays?
GPR7 antagonist: -2.7; Kir21 inh: -0.26; CHT PAM: inactive; CHT block: inactive; ANO1 block: inactive; ANO1 activ: inactive

What do the screens show for `CCCSc1ccc([C@@H]2[C@H]3C(=O)N(CC)C(=O)[C@H]3[C@]3(C(=O)OC)CCCCN23)cc1`?
Kir21 inh: -0.4; CHT PAM: inactive; CHT block: inactive; ANO1 block: inactive; ANO1 activ: inactive

How did Cc1ccc(Cl)cc1N1CCN(C(=O)c2ccc3c(c2)CCN3S(C)(=O)=O)CC1 do in these assays?
GPR7 antagonist: 28.6*; Kir21 inh: 0.28; CHT PAM: inactive; CHT block: inactive; ANO1 block: inactive; ANO1 activ: inactive; GPR7 antag cf: 25.4*; MCHR1 antagonist: 16.8

What do the screens show for `C/C(Cl)=C\Cn1c(N2CCCC2)nc2c1c(=O)n(C)c(=O)n2C`?
GPR7 antagonist: -29.8; Kir21 inh: 0.77; CHT PAM: inactive; CHT block: inactive; ANO1 block: inactive; ANO1 activ: inactive

How did Cc1cccc(N2CC(C(=O)OCC(=O)Nc3sccc3C(N)=O)CC2=O)c1C (stereo not given) do in these assays?
ANO1 activ: inactive

How did CCN(CC(=O)Nc1c(F)cccc1F)C(=O)c1cc(S(=O)(=O)N(C)C)ccc1N1CCCC1 do in these assays?
Kir21 inh: 0.07; CHT PAM: inactive; CHT block: inactive; ANO1 block: inactive; ANO1 activ: inactive

What do the screens show for `CC1CCCC(C)N1c1ccc(S(=O)(=O)N2CCOCC2)cc1Cl` (stereo not given)?
GPR7 antagonist: -10.9; Kir21 inh: 0.46; CHT PAM: inactive; CHT block: inactive; ANO1 block: inactive; ANO1 activ: inactive

Results for c1ccc(CC2CCN(C3=Nc4cccc5cccc3c45)CC2)cc1 ?
GPR7 antagonist: 17.0; Kir21 inh: -1.45; CHT PAM: inactive; CHT block: inactive; ANO1 block: inactive; ANO1 activ: inactive

Results for CC(C)CN1CCCC(N2CCN(c3cccc(Cl)c3)CC2)C1 (stereo not given) ?
GPR7 antagonist: 27.4*; Kir21 inh: -2.05; CHT PAM: inactive; CHT block: inactive; ANO1 block: inactive; ANO1 activ: inactive; GPR7 antag cf: -5.9; MCHR1 antagonist: 0.4

How did O=C(Nc1ccccc1)[C@@H]1[C@@H]2C(=O)N(c3ccc(F)cc3)C(=O)[C@@H]2[C@H]2C=CC=NN21 do in these assays?
GPR7 antagonist: 26.8*; Kir21 inh: 0.27; CHT PAM: inactive; CHT block: inactive; ANO1 block: inactive; ANO1 activ: inactive; GPR7 antag cf: 9.1; MCHR1 antagonist: 0.1

What do the screens show for `O=C(NCCC1=CCCCC1)c1coc(=O)c(Br)c1`?
GPR7 antagonist: 32.5*; Kir21 inh: -0.09; CHT PAM: inactive; CHT block: inactive; ANO1 block: inactive; ANO1 activ: inactive; GPR7 antag cf: 13.5; MCHR1 antagonist: 24.2*

How did Cc1cc(C)c(S(=O)(=O)NC2CC(C)(C)NC(C)(C)C2)cc1C do in these assays?
GPR7 antagonist: 100.6*; Kir21 inh: -0.43; CHT PAM: inactive; CHT block: inactive; ANO1 block: inactive; ANO1 activ: inactive; GPR7 antag cf: -3.8; MCHR1 antagonist: 2.2

What do the screens show for `Cc1csc(NC(=O)CCc2ccc(S(=O)(=O)N3CCOCC3)cc2)n1`?
GPR7 antagonist: 6.8; Kir21 inh: -0.1; CHT PAM: inactive; CHT block: inactive; ANO1 block: inactive; ANO1 activ: inactive
